Screening data from PubChem BioAssay.
Tb PGK inh – blocks T. brucei phosphoglycerate kinase | P07378 | PGK/GAPDH coupled, Kinase-Glo luminescence, 60 min | Potency, µM (top dose mostly 57.5 µM), inactives show at the highest dose activity change, negative = inhibition, actives largely listed as inhibitors | hit rate 0.043% among 380,000 | AID 602233; further: potency means the concentration at half of the fitted maximal effect; nearly all actives have a fitted effect of over 60% in size
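Luminescent ATP detection (Kinase-Glo Plus) follows a 60-minute room-temperature incubation, with wells lacking PGK as controls. Buffer: 100 mM TEA (pH 7.6), 5 mM MgCl2, 0.01% Tween-20. Coupling enzyme GAPDH (100 nM final) supplies unstable 1,3-BPG in-well.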
Pin1 inh – inhibitors of human Pin1. Potency, µM (top dose mostly 115 µM), for the others: at the top dose activity, negative = inhibition, hits mostly inhibitors. hit rate 0.009% among 390,000. Pin1 FP peptide displacement, HiFluor488, 10 min; active means well fitted inhibition curve with a large enough effect in the polarisation, with a control signal flat, not every such curve was filed as active; inconclusive means small, poorly fitted or top-dose-only effect, or effect the other way, or a change in a side signal; inactive means no such curve, though single readings can be large or run the other way; the % refers to the polarisation; further: potency means the concentration at half of the fitted maximal effect
Target sequence (Q13526 whole entry, looked up): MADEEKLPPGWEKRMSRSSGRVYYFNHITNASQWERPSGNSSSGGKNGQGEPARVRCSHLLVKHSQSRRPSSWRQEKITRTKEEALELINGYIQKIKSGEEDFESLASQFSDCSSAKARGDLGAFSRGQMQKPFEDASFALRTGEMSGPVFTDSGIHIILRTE
PI5P4Ka inh – PI5P4K alpha (human) kinase inhibition | P48426 | PI5P4Kalpha enzyme, ADP-Glo luminescence, 60 min; hits give low values | max response, % | hit rate 1.2% among 330,000; active means max response of -50% or lower; inconclusive means between -30% and -50%; inactive means -30% or higher; further: value at the top dose of about 77 µM
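ADP-Glo luminescence end-point read after a 60 min room-temperature kinase reaction of PI5P4Kalpha plus substrate, initiated with ATP at 5 microM final. Buffer: 0.038 M HEPES pH 7.4, EGTA, 0.1% CHAPS, 5% DMSO.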
PI4K2A block – PI4K2A (human) kinase inhibition | activity change, negative = inhibition, % at 76.9 µM | AID 1346378 | hit rate 0.13% among 420,000 | Q9BTU6 | purified PI4K2A, ADP-Glo luminescence, 1 h; hits give low values; in the data active means activity change below about -50%; inconclusive means mostly about -30% to -49%;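 further: -100% = wells without enzyme as full effect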
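Compounds are screened against recombinant PI4K2A using PI as substrate and ATP, the latter dispensed at 300 microM. Reactions run one hour at ambient temperature before ADP-Glo detection; full inhibition defined by wells lacking enzyme.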
Tb PFK block – blocks T. brucei phosphofructokinase | T. brucei PFK, ADP-Glo luminescence | Potency, µM (doses to about 57.5 µM), without a hit: top-dose activity, negative = inhibition, usual class: inhibitors | hit rate 0.17% among 330,000;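 further: potency means the concentration at half of the fitted maximal effect; 0% = uninhibited 1x PFK enzyme wells and -100% = no-enzyme wells; nearly all actives have a fitted effect of over 60% in size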
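Activity is normalized to no-enzyme wells (full inhibition) and 1.25 nM enzyme wells (no inhibition). Reaction: 0.5 mM F6P, 0.1 mM ATP, 45 min RT, ADP-Glo luminescence; concentration-response curves fitted and classed by quality.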
An asterisk follows results filed as active. Shown is part of a subset that was picked to be rich in hits. Unless noted, the call rests on the fitted dose curve; in most records, active means well fitted curve in the direction sought with a large enough effect; inconclusive means small, poorly fitted or top-dose-only effect, or another doubt; inactive means no such curve, though single readings can be large; an effect the other way counts as inactive or inconclusive. Unless noted, on the % scale 0 is the no-effect control and ±100 the full control effect.

For CCN(C(=O)c1sc2nc3n(c(=O)c2c1C)CCCCC3)c1ccccc1F the results were Tb PGK inh -5.3%, Pin1 inh -0.4% and PI4K2A block -0.9.
Cc1onc(-c2c(F)cccc2Cl)c1C(=O)NCc1ccco1 was read as Tb PGK inh -1.9%, Pin1 inh 4.2%, PI5P4Ka inh 0.9, PI4K2A block 4.9 and Tb PFK block 3.1%.
Screening CC(=O)c1ccc(OCC(=O)OCC(=O)N(CC(C)C)c2c(N)n(Cc3ccccc3)c(=O)[nH]c2=O)cc1 returned Tb PGK inh 5.8%, Pin1 inh 6.7%, PI5P4Ka inh -3.3, PI4K2A block 0.9 and Tb PFK block 4.3%.
Screening COc1ccc(-c2cc3nc(C)cc(N)n3n2)cc1 returned Tb PGK inh inconclusive, Pin1 inh 12.2%, PI5P4Ka inh inconclusive, PI4K2A block -87.6* and Tb PFK block inconclusive.
Screening O=C(NNc1nc2c(F)cccc2s1)c1cc(=O)c2ccccc2o1 returned Tb PGK inh -13.3%, Pin1 inh 17.7%, PI5P4Ka inh -51.1*, PI4K2A block 9.8 and Tb PFK block 11.6%.
`COc1cc(/C=N/NC(=O)c2sc(N)c(C#N)c2C)ccc1O` gave Tb PGK inh -3.9%, Pin1 inh inconclusive, PI5P4Ka inh -83.8*, PI4K2A block -6.9 and Tb PFK block 2.0%.
Screening Cc1cc(N2C(=O)C=CC2=O)c([N+](=O)[O-])cc1C returned Tb PGK inh -13.7%, Pin1 inh 2.2%, PI5P4Ka inh -56.4*, PI4K2A block -3.9 and Tb PFK block inconclusive.
COC(=O)c1ccc(Oc2cc(C)nc(NCc3ccccc3)n2)cc1 was read as Tb PGK inh 6.9%, Pin1 inh -8.8%, PI5P4Ka inh 0.8, PI4K2A block 2.4 and Tb PFK block 0.6%.
For Cn1cccc1/C=C1\SC(=Nc2cccc(O)c2)NC1=O the results were Tb PGK inh -9.1%, Pin1 inh 25.9%, PI5P4Ka inh -55.4*, PI4K2A block -2.3 and Tb PFK block -11.2%.
`CC1(C)Cc2c(sc3ncn4c(=S)[nH]nc4c23)CO1` gave Tb PGK inh -8.9%, Pin1 inh -1.5%, PI5P4Ka inh -53.2*, PI4K2A block -1.4 and Tb PFK block -7.2%.
`Cn1nnnc1SCC1=C(C(=O)O)N2C(=O)C(NC(=O)C3CC3c3ccccc3)C2SC1` (stereo unspecified) gave Tb PGK inh inconclusive, Pin1 inh inconclusive, PI5P4Ka inh -1.1, PI4K2A block -6.1 and Tb PFK block -20.8%.
O=C(Nc1ccc2c(c1)OCO2)C1CCN(S(=O)(=O)c2cccs2)CC1 was read as Tb PGK inh -7.2%, Pin1 inh -0.7%, PI4K2A block -4.9 and Tb PFK block 3.9%.
For CC1CCCCC12NC(=O)N(CC(=O)Nc1cccnc1)C2=O (stereo unspecified) the results were Tb PGK inh 6.8%, PI5P4Ka inh -9.0 and PI4K2A block 0.9.
`CCS(=O)(=O)C1=NSC2=NC(=O)/C(=C\c3ccc(OC(=O)c4ccco4)c(OC)c3)C(=N)N21` gave Tb PGK inh inactive, Pin1 inh inconclusive, PI5P4Ka inh -65.6*, PI4K2A block -3.1 and Tb PFK block -13.0%.
`COc1cc(NC(=O)Cc2ccccc2)c(C(=O)O)cc1OC` gave Tb PGK inh 3.0%, Pin1 inh -7.8%, PI5P4Ka inh -9.2, PI4K2A block 1.0 and Tb PFK block -8.4%.
`S=c1[nH]nc(Nc2cccc(Cl)c2)s1` gave Tb PGK inh -3.4%, Pin1 inh -0.1%, PI5P4Ka inh -54.9*, PI4K2A block -0.1 and Tb PFK block -22.2%.
For O=c1[nH]c(=S)[nH]c2scc(-c3ccc(Br)cc3)c12 the results were Tb PGK inh inactive, Pin1 inh 9.8%, PI5P4Ka inh -54.9* and PI4K2A block 0.1.
`Cc1c(C(=O)N/N=C/c2ccc(O)c(Br)c2)sc(N)c1C#N` gave Tb PGK inh 1.0%, Pin1 inh inconclusive, PI5P4Ka inh -83.9*, PI4K2A block 3.6 and Tb PFK block 22.7%.
